# Integrin act MD – activates integrin-mediated alleviation for muscular dystrophy; alpha7betagal myoblasts, beta-gal FDG fluorescence, 48 h; 350,000 tested, 0.064% active; Potency, µM (titrated, usually from 38.3 µM), hits mostly activators; further: nearly all actives have a fitted effect of over 60% in size
#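 Alpha7betagal+/- myoblasts (passage 13) were plated 16-24 hr, then exposed to compounds (1:260 dilution of DMSO stock) for 48 hours at 37C. After MPER lysis, β-galactosidase reporter activity was read as FDG fluorescence (ex 480/em 540) after 30 minutes.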
# DRD3 agonist – agonists of human D3 dopamine receptor. P35462. D3R DiscoveRx beta-arrestin cells, luminescence, 90 min. max activation, %. 410,000 tested, 0.58% active; in the data active means max activation above about 30%
#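 Cells at 1500/well, incubated overnight, then treated with pinned compounds (dopamine as control) for 90 min at 37 degrees C. DiscoveRx reagent added for 30 - 60 minutes at room temperature; luminescence read.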
# CBFb RUNX1 block – CBF-beta/RUNX1 interaction disruption. AlphaScreen CBFb-His/RUNX1-biotin binding, biochemical. 230,000 tested, under 10 active. Q01196+Q13951. Potency, µM (top dose mostly 59.8 µM), hits mostly inhibitors
#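 Compounds were screened at multiple concentrations against a preformed CBF-beta(His)/RUNX1(biotin) complex (30 nM of each) for 15 min at room temperature, followed by 90 min with nickel and streptavidin beads and AlphaScreen reading.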
# PTHR1 ag – PTHR1 (human) receptor agonism | Q03431 | HEK293 GP2 PTHR1 cells, GloSensor cAMP luminescence, 1 h | Potency, µM (top dose mostly 115 µM), most hits filed as activators | 410,000 tested, 0.075% active; further: nearly all actives have a fitted effect of over 55% in size
# Target sequence (Q03431 whole entry, looked up): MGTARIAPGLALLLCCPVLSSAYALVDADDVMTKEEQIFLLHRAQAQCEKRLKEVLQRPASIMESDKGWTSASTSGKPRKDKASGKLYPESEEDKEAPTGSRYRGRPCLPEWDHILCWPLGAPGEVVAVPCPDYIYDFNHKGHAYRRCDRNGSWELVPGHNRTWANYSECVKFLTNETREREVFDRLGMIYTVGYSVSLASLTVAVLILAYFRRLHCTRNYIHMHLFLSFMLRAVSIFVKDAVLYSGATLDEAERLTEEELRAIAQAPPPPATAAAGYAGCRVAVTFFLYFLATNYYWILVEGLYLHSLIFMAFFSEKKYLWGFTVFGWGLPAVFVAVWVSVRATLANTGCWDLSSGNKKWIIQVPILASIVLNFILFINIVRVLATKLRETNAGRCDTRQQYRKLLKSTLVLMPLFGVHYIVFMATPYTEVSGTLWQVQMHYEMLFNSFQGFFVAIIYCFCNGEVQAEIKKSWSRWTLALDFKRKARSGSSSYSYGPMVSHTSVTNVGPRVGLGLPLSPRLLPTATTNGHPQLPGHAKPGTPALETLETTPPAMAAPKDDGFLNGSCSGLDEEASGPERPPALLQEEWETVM
#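 HEK-293-derived GP2 cells expressing PTHR1 and a GloSensor cAMP reporter, 3,000/well, plated overnight, given luciferin plus IBMX (each 0.5 mM as added) for 1 h at 37 °C, then compound for 1 h at 37 °C. Luminescence was read after 15 min at room temperature.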
# MBNL1-CUG inh – MBNL1-poly(CUG) RNA binding inhibition | Q9NR56 | TR-FRET MBNL1-His/biotin-(CUG)12 binding, 665/545 ratio | Potency, µM (doses to about 57.5 µM), actives largely listed as inhibitors | 280,000 tested, 0.036% active | AID 2675; active means well fitted inhibition curve with a large enough effect in the signal ratio, with a control signal flat, not every such curve was filed as active; inconclusive means small, poorly fitted or top-dose-only effect, or effect the other way, or a change in a side signal; inactive means no such curve, though single readings can be large or run the other way; the % refers to the signal ratio
#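 Compounds (final 92 nM to 58 uM) are added to His-tagged MBNL1 and biotin-(CUG)12, then terbium anti-His antibody and streptavidin-XL665 (5 nM final). After 60 min at room temperature, the 665/545 nm ratio is read.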
# DRD3 antagonist – antagonists of human D3 dopamine receptor; P35462; D3R cells, DiscoveRx beta-arrestin luminescence, antagonist mode; stronger effect = lower value; max response, negative = inhibition, %; 360,000 tested, 2.5% active; in the data active means max response below about -50%; inconclusive means no clear call, values can overlap the other calls
#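 Cells plated overnight at 1500 cells/well, then exposed to library compounds with dopamine controls for 90 minutes at 37 degrees C. DiscoveRx reagent added for 30–60 minutes at room temperature; luminescence read, quantitative HTS format.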
# A number is an active result; 0 = inactive; ? = inconclusive; - = not tested or not shown; ! = not confirmed by another sample; [ ] = another dose, or the depositor's remark. In the library only some 2.8% were active in any assay of this set; here they are far more common. Unless noted, the call rests on the fitted dose curve; in most records, active means well fitted curve in the direction sought with a large enough effect; inconclusive means small, poorly fitted or top-dose-only effect, or another doubt; inactive means no such curve, though single readings can be large; an effect the other way counts as inactive or inconclusive.
SMILES,Integrin act MD,DRD3 agonist,CBFb RUNX1 block,PTHR1 ag,MBNL1-CUG inh,DRD3 antagonist
CCCCCCCCCCCCCCCC(=O)OC[C@@H](O)[C@H]1OC[C@H](O)[C@H]1O,-,0,-,-,-,-
O=C1O[C@H]2[C@H](O)[C@@H]1OC(O)[C@H]2O (stereo partly drawn),-,0,-,-,-,-
O=C(C1CCC1)N1CCc2cc(S(=O)(=O)NCCN3CCN(c4ccccc4F)CC3)ccc21,0,66.8,0,0,0,0
Cc1cccc(N2CCN(C(=O)Cc3ccccc3[N+](=O)[O-])CC2)c1C,0,0,-,0,?,0
O=C(CCN1C(=O)/C(=C/c2cccs2)SC1=S)Nc1ccccc1O,0,0,-,0,0,0
COc1ccc(CCC(C)NCc2cccc(Br)c2)cc1 (stereo not drawn),0,0,-,0,0,-68
CCOC(=O)[C@]12CCCC=C1N(Cc1cccc3ccccc13)C(=O)[C@H](CC(=O)N1CCOCC1)C2,-,0,-,0,-,0
NS(=O)(=O)c1ccc(CCNC(=O)c2cc([N+](=O)[O-])ccc2N2CCCCC2)cc1,0,0,-,0,?,0
C=C(C)Cn1c2ccc(NC(=O)CCc3cccc(Cl)c3)cc2c(=O)n1C,-,45.3,-,0,-,0
Cc1cc(C(=O)CCl)c(C)n1CCc1ccc(Cl)cc1,0,0,0,0,0,-69
Cc1cc(OCC(=O)OCC(=O)N2CCc3ccccc3C2)ccc1Cl,0,0,-,0,-,0
CCCC(=O)N1CCC1(C)C(=O)NS(=O)(=O)c1cccc(C)c1 (stereo not drawn),-,92.5,-,0,-,0
O=C(COC(=O)CCc1c[nH]c2ccccc12)NC(c1ccccc1)c1ccccc1,0,39,0,0,0,0
COC(=O)c1[nH]c2ccc(F)cc2c1NS(=O)(=O)c1ccc(F)c(C)c1,0,0,0,0,0,0
C/C(=N\NC(=O)c1ccc(Cl)c(Cl)c1)c1ccccn1,0,0,-,0,0,?
Cc1cccc(N=Nc2cnc(N)s2)c1,0,0,0,0,-,0
Nc1c(C(=O)NCc2ccco2)c2nc3ccccc3nc2n1CCc1ccc(F)cc1,0,0,0,0,0,-63
Cc1ccc2cccc(OC(=O)c3ccc4c(c3)OCCO4)c2n1,0,0,0,0,0,-50
COc1ccc(S(=O)(=O)N2c3ccc(Cl)cc3[C@@](O)(c3ccccc3Cl)[C@H]2C(=O)N2CCC[C@@H]2C(N)=O)cc1OC,-,0,-,-,-,-
COc1cccc(NC(=O)c2cn(C3CCCCC3)c(=O)c3c2c2ccccc2n3C)c1,-,0,-,0,-,-
c1ccc(-c2nc3ccccc3[nH]2)cc1,-,0,-,0,0,-94
CC(=O)NNC(=O)CCC(=O)Nc1ccccc1,?,0,0,0,0,-80
COc1cc(OC)cc(-c2sc3ccc(OC)cc3c2C#CC2(N)CCCCC2)c1,0,35.8,-,0,-,0
c1ccc(COc2ccc(CN3CCN(c4ccccn4)CC3)cc2)cc1,0,50.9,0,0,0,0
COc1cc(NC(=O)c2ccc([N+](=O)[O-])cc2)ccc1NC(=O)C(C)C,0,0,0,0,?,0
SMILES,Integrin act MD,DRD3 agonist,CBFb RUNX1 block,PTHR1 ag,MBNL1-CUG inh,DRD3 antagonist
O=C(O)CCN1CCc2ccccc2C1c1ccncc1 (stereo not drawn),0,0,-,0,0,-58
CSc1ccccc1C(=O)NCC(c1ccco1)N1CCCCC1 (stereo not drawn),0,0,0,0,0,0
CCOC=C1C(=O)N(C(C)=O)c2cc(OC)c(OC)cc21,0,0,-,0,-,0
Cc1ccc(CN2CCN(/N=C/c3ccc(O)c(O)c3)CC2)cc1,0,0,-,0,0,-63.6
CCOC(=O)CN1C(=O)N[C@@H](c2cccs2)C(C(C)=O)=C1C,0,0,0[13.1 µM],0,-,0
CC(C(=O)Nc1ccccc1-c1ccccc1)N1CCN(C(=O)c2ccccc2)CC1 (stereo not drawn),0,0,0,0,0,0
Cc1ccccc1C1C(C#N)=C2N=C(N)c3c(sc4c3CCCCC4)N2C2=C1C(=O)CC(C)(C)C2 (stereo not drawn),0,0,?,?,0,-61
O=S(=O)(NCc1ccc(F)cc1)c1ccc(Br)cc1Br,0,0,-,0,-,0
CCN1C(=NCCc2ccc([N+](=O)[O-])cc2)N[C@@H](c2ccccc2)[C@H](C(=O)OC)[C@H]1C,0,0,-,0,0,?
CCCCc1cc(=O)oc2cc(OC(C)C(=O)NCC3CCC(C(=O)O)CC3)c(Cl)cc12 (stereo not drawn),0,0,-,0,0,-58
CCOC(=O)C1=C(C)OC(N)=C(C#N)C1c1ccc(O)c(OC)c1 (stereo not drawn),0,0,0,0,0,-62
CC1=Nc2ccccc2/C1=C/c1nc(-c2ccc(C)s2)oc1O,0,0,0,0,0,0
CC(/C=C1\SC(=S)N(NC(=O)c2ccc(C)cc2)C1=O)=C\c1ccccc1,0,0,0,0,0,-52
Cc1cc(C)c(C#N)c(N2CCN(Cc3ccc4c(c3)OCO4)CC2)n1,0,0,0,0,0,-57
CCCc1nnc(NC(=O)c2cc(=O)c3cc(C)c(C)cc3o2)s1,-,0,-,0,-,-
CC(=O)N1N=C(c2ccccc2)CC1c1cccc([N+](=O)[O-])c1 (stereo not drawn),0,0,-,0,?,?
NNCCc1ccccc1,-,0,?,0,0,-113
COc1cccc(NS(=O)(=O)c2ccc(S(=O)(=O)N3CCCC3)cc2)c1,0,0,-,0,-,0
COc1ccc(N2CCN(CCC3Oc4cc([N+](=O)[O-])ccc4NC3=O)CC2)cc1 (stereo not drawn),8.9µM,0,0,0,?,0
CCOC(=O)c1sc(NC(=S)NC(=O)CC(C)C)cc1C,0,0,0,0,0,-78
CCOc1cc(/C=C2/SC(=S)N(CC3CCCO3)C2=O)ccc1O (stereo not drawn),0,0,0,0,0,-64
Cn1cc(CNCc2ccccc2OCC(O)CN2CCc3ccccc3C2)cn1 (stereo not drawn),0,0,0,0,0,-71
CC1(C)Cc2nc3sc4c(=O)n(Cc5ccccc5)cnc4c3cc2CS1,0,0,0,0,0,-66
Cc1ccn2c(NCc3ccccc3)c(-c3cccc(SC4CCCCC4)c3)nc2c1,0,41!,-,0,-,0
CCn1c(SCC(=O)Nc2sc3c(c2C#N)CCCC3)nnc1-c1ccco1,0,0,0,0,0,-72
c1ccc(CNCC2COc3ccccc3O2)cc1 (stereo not drawn),0,0,0,0,?,0
CC1CCN(S(=O)(=O)c2ccc3c(c2)c(=O)c(C(=O)N2CCCCC2)cn3C)CC1,0,34.5,0,0,0,0
Cc1cccc(N2CCN(C(=O)CCS(=O)(=O)c3ccc4c(c3)CC(=O)N4C)CC2C)c1 (stereo not drawn),-,0,-,0,-,-
O=C(c1nnsc1S(=O)c1ccc(Cl)cc1)N1CCOCC1 (stereo not drawn),0,0,0,0,0,-50.7

# Screens: PubChem BioAssay, National Center for Advancing Translational Sciences (NCATS)
